Consider 26 compounds from PubChem BioAssay (NCI).

Compounds without any hit were thinned out: in the full panel of roughly 83,000, 20% have a hit.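 Percent growth is the endpoint: 0 to 100 indicates growth inhibition (40 means 60% inhibition), 0 means no net growth, and negative values indicate cell death.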 Values without a mark were called inactive. Calls of active or inactive are those of the source. How the source made its calls: active means growth percent below 10; inactive means the rest.

In the experiment the test system is HL-60(TB) leukemia. The experiment can be described thus: NCI-60 one-dose screen, 48 h (100 = growth as untreated, 0 = no growth, -100 = all killed). The note with it: 10 µM unless noted.
Regarding `CCC(CC)NCC(C)(C)O`, the growth is 97.7%.
Consider `Cc1ccc(-c2nc(C#N)c(S(=O)(=O)n3nc(C)cc3N)o2)cc1`, for which the growth is 16.6%.
Consider `CC(=O)c1cc(C(=O)c2ccc3c(c2)Sc2ccccc2N3)c2c(C)cc(C)cn12`, for which the growth was -12.6% (active).
For the compound `c1ccc(/C(=N\Nc2ccc3ccccc3n2)c2ccccn2)cc1`, the growth is -29.8% (active).
The value for `Cc1ccc(-c2cc3nc(C(Cl)Cl)nc(-c4cccnc4)n3n2)cc1` was 10.5%.
For `OCCc1ccc(Cl)cc1`, the growth was 104%.
Consider `c1ccc2c(-c3nc4ccccc4[nH]3)cccc2c1`, for which the growth was -3.88% (active).
The same measure for `COc1cc(Nc2ncc(F)c(Nc3ccc4c(n3)NC(=O)C(C)(C)O4)n2)cc(OC)c1OC`: 103%.
The same measure for `CC(C)Cc1ccc([C@H](C)C(=O)O)cc1`: 92.9%; for `COC(=O)c1cnc2c(c1)Oc1ccccc1-c1ccnn1-2`: 98.3%; for `Clc1ccc2c(NCCCn3cnc4c(N5CCCC5)nc(Cl)nc43)ccnc2c1`: 81.6%.
The value for `Cc1ccc(-c2csc(NC(=O)CSc3nc(N)cc(N)n3)n2)cc1` was 48.9%; that for `NCCn1cc(-c2nc(-c3c[nH]c4ncccc34)cs2)c2ccccc21` was 78.2%.
For `CN(C)c1ccc(NC(=O)c2ccc(/C=C/C(=O)c3ncc[nH]3)cc2)cc1`, the growth was 17.5%.
`CCOC(=O)c1c(Cl)c2c(n1Cc1cc(OC)cc(OC)c1)-c1oncc1CCC2`: the growth is 0.728% (active).
Consider `O=C(Cc1ccccc1)C(F)(F)F`, for which the growth was 95%.
The same measure for `O=C1NC(=C(Cl)Cl)/C(=N\S(=O)(=O)NCc2ccccc2)N1`: 97%; for `CC1=NN(c2cccc(Cl)c2)C(=O)/C1=C\c1cn(CC(O)CN2CCCCC2)c2ccccc12` (stereo unspecified): 25.7%.
The same measure for `COc1cccc(Nc2ncnn3ccc(CN4CC[C@@H](N)[C@H](O)C4)c23)c1`: 73.8%.
The same measure for `CC(C)(C)NCC(O)COc1c(Br)c(Br)c(Br)c2c1OC(C)(C)C2` (stereo unspecified): -59.3% (active); for `COc1ccc2sc(-n3nc4nc5n(c(=O)c4c3N)-c3ccccc3Sc3ccccc3-5)nc2c1`: 66.6%.
In the case of `CN1CCN(Cc2ccc(NC(=O)c3cncc(C#Cc4c(N)ncc5ccccc45)c3)cc2C(F)(F)F)CC1`, the growth is -53.2% (active).
In the case of `COc1ccc(S(=O)(=O)NCCCNc2nccc(-c3c(-c4cccc(N)c4)nc4sccn34)n2)cc1`, the growth is 112%.
The same measure for `O=C1c2cc(S(=O)(=O)O)ccc2C(=O)c2c1cccc2[N+](=O)[O-]`: 101%; for `CC(C)CC1C(=O)N2CCC[C@H]2C2(O)O[C@](NC(=O)C3C=C4c5cccc6[nH]c(Br)c(c56)C[C@H]4N(C)C3)(C(C)C)C(=O)N12` (stereo partly specified): 1.92% (active); for `COc1ccc(C(=O)C/C(=C\c2ccc(O)c(OC)c2)C(=O)NN)cc1`: 66.4%.
